IL1B secr inh: inhibitors of inflammasome signaling (IL-1 beta secretion); THP-1 LPS/ATP IL-1B secretion, AlphaLISA, 16 h; stronger effect = lower value; activity change, % at 57.5 µM; 360,000 compounds, 4.7% hits; AID 743279; in the data active = activity change below about -50%; inconclusive = mostly about -30% to -49%
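THP-1 cells pretreated 1 hr with compounds (up to 57.5 uM final), then stimulated with LPS (250 ng/mL final) plus ATP (1.25 mM final); secreted IL-1B measured by AlphaLISA after 16 hr, decreased signal indicating inhibition.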
TDP1 cell noCPT: qHTS for Inhibitors of human tyrosyl-DNA phosphodiesterase 1 (TDP1): qHTS in cells in absence of CPT | DT40 Tdp1-/- hTDP1 cells, no CPT, ATP luminescence, 48 h | Potency, µM (top dose mostly 46.2 µM), for inactives: top-dose activity change, negative = growth inhibition, actives largely listed as inhibitors | 420,000 compounds, 15% hits; note: potency is the fitted concentration of half-maximal effect; nearly all actives have a fitted effect of over 55% in size
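Seeded 400 DT40-hTDP1 cells/well (vehicle DMSO, no 20 nM CPT); pinned compounds; ≥48 hr at 37 °C; CellTiter-Glo luminescence as viability measure.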
HT1080-NT tox: kills 2HG-producing HT-1080-NT fibrosarcoma cells. HT-1080-NT fibrosarcoma viability, CellTiter-Glo ATP luminescence, 48 h. Potency, µM (series often up to 46.1 µM), for the others: at the top dose activity, negative = less viability, hits mostly cytotoxic. 360,000 compounds, 1.6% hits. AID 686970;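 note: NT is the 2HG producing partner of a matched IDH1 knockdown line; potency is the fitted concentration of half-maximal effect; 0% = DMSO-treated cells and -100% = media-only wells without cells; nearly all actives have a fitted effect of over 55% in size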
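A 48-hour cytotoxicity screen used HT-1080-NT cells plated 2 hours before compound delivery. ATP-based CellTiter-Glo luminescence measured viability, normalized to DMSO and no-cell controls.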
DT40 TDP1 CPT: growth inhibition of DT40 Tdp1-/-;hTDP1 cells with camptothecin (screen for TDP1 inhibitors). chicken DT40 Tdp1-/-;hTDP1 cells + 20 nM CPT, ATP luminescence, 48 h. Potency, µM (top dose mostly 46.2 µM), for inactives: at the top dose activity change, negative = growth inhibition, most hits filed as inhibitors. 420,000 compounds, 12% hits. AID 686979; note: potency is the fitted concentration of half-maximal effect; nearly all actives have a fitted effect of over 55% in size
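Chicken DT40 Tdp1-/- cells complemented with human TDP1, 400 cells/well, exposed to compounds plus 20 nM camptothecin for at least 48 h at 37 C; viability read as ATP content by CellTiter-Glo luminescence.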
HT1080 IDH1KD tx: HT-1080 IDH1 knockdown cell toxicity (counter line) | AID 686971 | 360,000 compounds, 2% hits | HT-1080 IDH1 knockdown viability, ATP luminescence, 48 h | Potency, µM (highest dose often 46.1 µM), without a hit: at the top dose activity, negative = toxicity, actives largely listed as cytotoxic;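 note: potency is the fitted concentration of half-maximal effect; 0% = DMSO wells and -100% = cell-free medium wells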
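Knockdown cells (IDH1KD HT-1080) received compounds 2 h after plating at 750 cells/well and were kept 48 h at 37 °C in 5% FBS RPMI. A CellTiter-Glo luminescence read gave % activity for curve fitting.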
The depositor's hits bear a star; i = inactive; ? = inconclusive; · = no result given; [ ] = another dose, or the depositor's remark. Most compounds without a hit are left out; they make up all but 19% or so of the library. Unless noted, calls come from the whole dose curve; as a rule, active = well fitted curve in the direction sought with a large enough effect; inconclusive = small, poorly fitted or top-dose-only effect, or another doubt; inactive = no such curve, though single readings can be large; an effect the other way counts as inactive or inconclusive. Unless noted, % is set by controls: 0 for no effect and ±100 for the full control effect.

SMILES | IL1B secr inh | TDP1 cell noCPT | HT1080-NT tox | DT40 TDP1 CPT | HT1080 IDH1KD tx
COc1ccc(-c2cc3nc(-c4ccccc4)cc(N4CCCC(O)C4)n3n2)cc1 (stereo not drawn) | ? | 11.6µM* | ? | 16.4µM* | 20.6µM*
CCc1cc(CN2CCOCC2)c(NC(=O)c2ccccc2)s1 | -21.8 | ? | -10.1% | -21.1% | -3.4%
Cn1c(CNC(=O)Cc2ccc3c(c2)OCO3)nnc1SCc1ccccc1 | 6.0 | -23.0% | 0.5% | 1.7% | 6.8%
CCc1ccc(C2CC(c3cccc(Cl)c3)n3nc(N)nc3N2)cc1 (stereo not drawn) | · | 14.6µM* | -4.6% | 14.6µM* | 1.6%
CCOC(=O)N1CCN(CC(=O)N2c3ccccc3Sc3ccccc32)CC1 | 2.2 | ? | 4.7% | ? | -3.5%
CCCn1c(C(C)Nc2nc(-c3ccc(Cl)c([N+](=O)[O-])c3)cs2)nc2ccccc21 (stereo not drawn) | -15.9 | ? | ? | 23.1µM* | -25.4%
Cc1nc2nc(NC(=O)C(C)(C)C)[nH]n2c(=O)c1Cc1ccccc1 | · | -2.0% | · | 0.0% | ·
NC(=O)NCCCC(=O)NCC(c1ccccc1Cl)c1c[nH]c2ccccc12 (stereo not drawn) | 34.9 | ? | -3.3% | ? | 0.5%
CC(C)[C@H](CO)Nc1nc(Nc2ccc(C(=O)O)c(Cl)c2)c2ncn(C(C)C)c2n1 | · | -0.9% | · | 4.2% | ·
c1ccc2c(c1)CCN(C1=Nc3cccc4cccc1c34)C2 | -91.0* | ? | ? | ? | ?
CCCCCCCC(=O)NC(Nc1ccc(S(N)(=O)=O)cc1)C(Cl)(Cl)Cl (stereo not drawn) | -20.9 | 20.6µM* | ? | ? | ?
CCC(=O)N1CCC1(C)C(=O)Nc1ccc(OC(F)F)cc1 (stereo not drawn) | 12.9 | -8.3% | 27.0% | 7.7% | 4.4%
O=C(Nc1c(Cl)ccc2nsnc12)c1ccc(Br)o1 | -12.4 | -27.1% | 7.5% | -19.2% | 8.5%
Cc1ncc(CO)c2c1Oc1nc(-c3ccccc3)nc(SCC(=O)N3CCOCC3)c1C2 | -11.1 | 10.3µM* | -13.9% | 18.4µM* | -9.5%
Cc1ccc(C)c(N(CC(=O)NCCSCc2ccco2)S(C)(=O)=O)c1 | 11.2 | ? | 11.7% | -17.2% | -0.2%
CCN(CC)c1ccc(S(=O)(=O)N2CCOCC2)cc1NC(=O)COC(=O)/C=C/c1ccc(C)o1 | ? | 10.3µM* | -19.0% | 13µM* | -17.1%
COCCCn1[nH]c2c3c(ccc2c1=O)C(=O)c1ccccc1C3=O | -17.6 | 16.4µM* | ? | 16.4µM* | ?
C[C@@H]1NC(=O)[C@@H](N)CNC(=O)[C@H](C2CCNC(N)=N2)NC(=O)/C(=C/NC(N)=O)NC(=O)[C@H](CNC(=O)C[C@@H](N)CCCN)NC1=O (stereo partly drawn) | · | -13.4%[21.1 µM] | · | -2.3%[21.1 µM] | ·
CC(=O)Nc1cccc(NC(=O)CSc2ncc(-c3ccc(Cl)cc3)n2Cc2ccco2)c1 | -22.4 | 20.6µM* | ? | 20.6µM* | ?
COc1ccc(-c2noc(CN(C)S(=O)(=O)c3ccccc3)n2)cc1OC | -10.0 | ? | 10.0% | 16.4µM* | 23.7%
CCc1cc(=O)oc2c(C)c(OCC(=O)N3CCCc4ccccc43)ccc12 | -19.9 | ? | -23.7% | 18.4µM* | ?
CCOc1ccc(CCNC(=O)C2CCN(C(=O)N3CC(CC)Oc4ccccc43)CC2)cc1 (stereo not drawn) | · | 14.6µM* | · | 14.6µM* | ·
COc1ccc(OC)c(CN2CCN(Cc3cc(=O)oc4cc(O)ccc34)CC2)c1 | 26.6 | ? | -0.2% | -18.1% | -14.6%
COC(=O)CN1C(=S)N(Cc2ccccc2)C(=O)C1CC(=O)Nc1ccc(Br)cc1 (stereo not drawn) | -18.0 | ? | ? | 16.4µM* | ?
COc1ccc(OC)c(NC(=O)C2(C)CCN2Cc2ccccc2OC(F)F)c1 (stereo not drawn) | -17.0 | 16.4µM* | ? | ? | -15.2%
SMILES | IL1B secr inh | TDP1 cell noCPT | HT1080-NT tox | DT40 TDP1 CPT | HT1080 IDH1KD tx
CN(C(=O)COC(=O)C1COc2ccccc2O1)C1(C#N)CCCCC1 (stereo not drawn) | -0.4 | 4.5% | -3.8% | 7.3% | -0.6%
CCOC(=O)c1cc2c(ccn2C)n1CC(=O)N1CCN(c2cccc(C(F)(F)F)c2)CC1 | -0.6 | 16.4µM* | -8.1% | 16.4µM* | -14.4%
Cn1cc(-c2nc3cnc(Oc4ccccc4)nc3n(C3CC3)c2=O)c2ccccc21 | · | 15.9% | · | -0.1% | ·
COc1cccc(C(=O)NCC2Cc3cccc(-c4nc(C)cnc4C)c3O2)c1OC (stereo not drawn) | · | ? | · | 17.1%[9.04 µM] | ·
c1ccc(C2CC(c3ccccc3)n3c(nc4ccccc43)N2)cc1 (stereo not drawn) | 59.7 | 14.6µM* | -24.4% | 16.4µM* | -10.5%
Nc1nonc1-n1nnc(C(=O)N/N=C/c2ccc(Cl)cc2Cl)c1CN1CCCC1 | -2.1 | -7.1% | -5.2% | 11.8% | -3.0%
O=C(c1cccs1)c1cn(CCOc2ccccc2F)c2ccccc12 | · | 18.4µM* | · | ? | ·
Cc1ccc(C)c(NC(=O)Cn2cnc3nc4c(cc3c2=O)CCCC4)c1 | · | ? | · | -29.4% | ·
CC(C)(C)NC(=O)CSc1nc(-c2ccc(F)cc2)cs1 | -18.4 | 4.4% | -7.3% | 9.8% | -17.0%
CCOc1cc(CNc2ncn[nH]2)ccc1OCC(=O)NC(C)(C)C | 1.4 | -1.3% | 8.4% | 20.7% | 9.3%
COc1ccc(-n2ncc(C(=O)NCc3ccc4c(c3)OCO4)c2C2CCN(C(=O)OC(C)(C)C)CC2)cc1 | · | ? | · | 16.4µM* | ·
COc1ccc(C2/C=C\CN(S(=O)(=O)c3cccc4cccnc34)CC(=O)N2Cc2ccc(F)cc2)cc1 (stereo not drawn) | 0.2 | ? | -0.2% | ? | -3.5%
N#Cc1ccccc1CSc1nc2ccsc2c(=O)n1Cc1ccccn1 | 18.7 | ? | -23.0% | ? | -7.0%
CN(C)S(=O)(=O)n1cc(/C=C(\NC(=O)c2ccccc2)C(=O)N2CCCCC2)c2ccccc21 | -13.3 | 18.4µM* | 1.9% | 23.1µM* | -0.2%
COc1cc([N+](=O)[O-])cc(/C=N/NC(=O)CSc2nnc(-c3ccccc3)n2C)c1O | -1.0 | -2.3% | -14.6% | -6.5% | 3.1%
C=C[C@@]1(C)CC(=O)[C@@]2(O)[C@@]3(C)[C@@H](O)CCC(C)(C)[C@@H]3[C@H](O)[C@H](OC(C)=O)[C@@]2(C)O1 | · | ? | · | 3.8% | ·
O=C(Nc1cccnc1)c1cccc([N+](=O)[O-])c1 | -5.8 | 5.5% | -2.5% | 8.1% | 6.8%
CC(=O)c1ccc(N2CCN(C(C)C(=O)NC3CCCc4ccccc43)CC2)cc1 (stereo not drawn) | -0.4 | ? | -8.5% | ? | 0.5%
CCN(CC)c1ccc2cc(-c3nnc(-c4ccncc4)o3)c(=O)oc2c1 | 9.5 | 20.6µM* | -0.6%[9.24 µM] | 11.6µM* | 3.6%
CC1=[N+](C)c2ccc3ccccc3c2C1(C)C | -15.1 | 2.31µM* | -16.9% | 2.59µM* | -3.0%
CCOc1ccc(Cn2c(CNS(=O)(=O)c3cccs3)nc3cccnc32)cc1 | · | 23.1µM* | · | ? | ·
CCCN(C)C1CN(Cc2cn(Cc3cccc(C(F)(F)F)c3)nn2)S(=O)(=O)C1 (stereo not drawn) | 2.8 | -12.6% | 12.1% | -11.8% | 7.0%
Cc1noc(C)c1C(=O)N1CCC2(CCCN(Cc3nccs3)C2)CC1 | · | -24.4% | · | -22.9% | ·
Cc1ccc(O)c(N)c1 | -11.7 | 23.1µM* | ? | ? | -28.8%
